Screens as filed in PubChem.
PI5P4K alpha inh = qHTS for Inhibitors of phosphatidylinositol 5-phosphate 4-kinase (PI5P4K). max response, %. PI5P4Kalpha enzyme, ADP-Glo luminescence, 60 min; hits give low values. Phosphatidylinositol 5-phosphate 4-kinase type-2 alpha (Homo sapiens), P48426. AID 652105, 2013. 1.2% of 330,000 active; active = max response of -50% or lower; inconclusive = between -30% and -50%; inactive = -30% or higher; note: value at the top dose of about 77 µM; % is set by controls: 0 for no effect and ±100 for the full control effect
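PI5P4Kalpha ADP-Glo assay; 5 microM ATP final; 60 min RT reaction; HEPES pH 7.4/EGTA/CHAPS, 5% DMSO; controls lacking substrate or enzyme; luminescent end-point.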
Rango dissoc inh = qHTS Assay for Inhibitors of RanGTP induced Rango (Ran-regulated importin-beta cargo) - Importin beta complex dissociation; Snurportin-1 (Homo sapiens) + GTP-binding nuclear protein Ran (Homo sapiens) + Importin …; Biochemical FRET Rango-importin beta, RanGTP-induced dissociation; Potency, µM (top dose mostly 46.1 µM), inactives show top-dose activity change, negative = inhibition; 0.071% of 340,000 active; AID 540253, 2011; calls by dose curve; note: potency is the fitted concentration of half-maximal effect; % of control where 0% means no effect; nearly all actives have a fitted effect of over 45% in size
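Quantitative HTS using a FRET biosensor: 0.1 uM Rango, 0.25 uM importin beta, 0.6 uM Ran, 2 mM GTP, 0.2 uM RCC1 final, PBS with DTT, Tween-20 and BSA. Post-read taken 45 min after Ran addition.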
Rango complex inh = qHTS Assay for Inhibitors of Rango (Ran-regulated importin-beta cargo) - Importin beta complex formation; 0.031% of 340,000 active; Importin subunit beta-1 (Homo sapiens), Q14974; AID 540263, 2011; Potency, µM (doses to about 92.2 µM), without a hit: at the top dose inhibition of complex formation; Rango CFP/YFP FRET sensor + importin beta, 45 min; calls by dose curve;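 note: potency is the fitted concentration of half-maximal effect; 0% = DMSO wells and 100% = buffer wells lacking importin beta; nearly all actives have a fitted effect of over 15% in size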
Target sequence (Q14974 whole entry, looked up): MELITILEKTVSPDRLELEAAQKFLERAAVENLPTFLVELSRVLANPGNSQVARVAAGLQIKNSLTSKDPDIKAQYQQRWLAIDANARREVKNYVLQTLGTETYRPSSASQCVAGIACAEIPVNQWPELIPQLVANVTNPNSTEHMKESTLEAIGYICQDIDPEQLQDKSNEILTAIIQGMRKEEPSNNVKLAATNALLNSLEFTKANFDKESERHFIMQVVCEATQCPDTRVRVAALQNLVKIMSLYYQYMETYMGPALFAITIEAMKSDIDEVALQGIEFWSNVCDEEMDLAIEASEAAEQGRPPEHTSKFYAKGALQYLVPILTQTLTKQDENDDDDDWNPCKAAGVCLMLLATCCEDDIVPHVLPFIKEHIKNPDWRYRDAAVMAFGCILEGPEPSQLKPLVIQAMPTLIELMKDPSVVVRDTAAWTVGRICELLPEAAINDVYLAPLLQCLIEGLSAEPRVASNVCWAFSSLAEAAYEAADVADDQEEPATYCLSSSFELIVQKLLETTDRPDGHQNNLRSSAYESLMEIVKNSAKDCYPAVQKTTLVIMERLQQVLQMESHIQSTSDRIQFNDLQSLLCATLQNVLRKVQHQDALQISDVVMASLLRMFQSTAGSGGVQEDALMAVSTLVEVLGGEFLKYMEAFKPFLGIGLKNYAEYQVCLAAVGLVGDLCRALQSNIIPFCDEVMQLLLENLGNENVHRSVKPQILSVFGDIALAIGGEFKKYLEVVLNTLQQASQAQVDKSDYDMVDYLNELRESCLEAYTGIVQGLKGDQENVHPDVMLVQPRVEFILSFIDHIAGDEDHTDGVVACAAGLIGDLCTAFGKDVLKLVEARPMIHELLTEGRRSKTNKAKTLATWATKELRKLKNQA
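FRET biosensor (snurportin 1 IBB flanked by EYFP and cerulean), 50 nM, with compound 5 min, then 0.125 microM importin beta in PBS, 1 mM DTT, 0.02% Tween-20, 0.1% BSA. CFP/YFP ratio read after 45 min at room temperature; pre-read flags interference.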
PLK1 PBD inh = qHTS for Inhibitors of PLK1-PDB (polo-like kinase 1 - polo-box domain): Primary Screen; Serine/threonine-protein kinase PLK1 (Homo sapiens), P53350; Plk1 PBD binding of FITC phosphopeptide, fluorescence polarization; Potency, µM, without a hit: max response, negative = inhibition, hits mostly inhibitors; 2.8% of 360,000 active; note: potency is the fitted concentration of half-maximal effect; series mostly up to about 57 µM; % is set by controls: 0 for no effect and ±100 for the full control effect; nearly all actives have a fitted effect of over 65% in size
VDR inhibitor = Inhibitors of the vitamin D receptor (VDR): qHTS; Potency, µM, without a hit: max response, negative = inhibition, hits mostly inhibitors; Vitamin D3 receptor (Homo sapiens), P11473; AID 504847, 2011; 0.93% of 400,000 active; VDR-SRC2-3 peptide fluorescence polarization, 2 h; note: potency is the fitted concentration of half-maximal effect; % is set by controls: 0 for no effect and ±100 for the full control effect
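Fluorescence polarization assay of small-molecule disruption of VDR binding to coregulator peptide SRC2-3. Compounds and controls pin-transferred, then read after 2 h incubation at ambient room temperature.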
KAT2A inh = qHTS Assay for Inhibitors of GCN5L2; AID 504327, 2011; GCN5L2 HAT assay, ThioGlo1 CoA-SH fluorescence; Histone acetyltransferase KAT2A (Homo sapiens), Q92830; Potency, µM (series often up to 58.9 µM), without a hit: top-dose activity change, negative = inhibition, usual class: inhibitors; 0.21% of 390,000 active; note: potency is the fitted concentration of half-maximal effect; % is set by controls: 0 for no effect and ±100 for the full control effect
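Titration-based screen in which CoA formation is detected via maleimide probe ThioGlo1 (50uM) turning fluorescent on thiol reaction; substrates H3(1-25) 75uM and acetyl-CoA 70uM, GCN5L2 20nM, 20 min incubation at room temperature.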
* hit, by the source's call; ? = inconclusive; / = no result shown; [ ] = another dose, or the depositor's remark. An excerpt weighted towards active compounds, which were near 3.6% of everything screened. Unless noted, calls come from the whole dose curve; as a rule, active = well fitted curve in the direction sought with a large enough effect; inconclusive = small, poorly fitted or top-dose-only effect, or another doubt; inactive = no such curve, though single readings can be large; an effect the other way counts as inactive or inconclusive.

SMILES | PI5P4K alpha inh | Rango dissoc inh | Rango complex inh | PLK1 PBD inh | VDR inhibitor | KAT2A inh
Cc1ccc(C)c(N2CCN(C(=O)C3CCN(c4nc(-c5ccc(C(C)C)cc5)no4)CC3)CC2)c1 | / | / | / | / | -6% | -6%
O=C(Cn1c(=O)n(Cc2ccc3c(c2)OCO3)c(=O)c2ccc(C(=O)NC3CCCCC3)cc21)Nc1ccccc1F | / | / | / | / | -7% | 1%
O=S(=O)(c1ccc(-c2n[nH]c(=S)o2)cc1)N1CCCC1 | -83* | -10% | -3% | -19% | -3% | -4%
CC(C)(O)[C@@H]1CCC[N+]2(C)CCCC[C@H]12 (stereo partly drawn) | / | / | / | / | -3% | /
CCc1cc(=O)oc2cc(C)cc(OCC(C)=O)c12 | -5 | -7% | -4% | -8% | -14% | -14%
O=S(=O)(NCc1cccs1)c1ccccc1Cl | 4 | 17% | 2% | ? | -6% | 1%
CN(CC(=O)Nc1ccc(N2CCOCC2)cc1)Cc1c(O)ccc2ccccc12 | -27 | ? | 2% | 4.7µM* | 28µM* | -6%
Cc1cc(N/N=C/c2ccc(O)cc2)c2cccc(C)c2n1 | -15 | ? | ? | 1% | 4% | -15%
COc1ccc2[nH]c3c(=O)n(CCCCC(=O)NCCC(C)C)c(=S)[nH]c3c2c1 | -30 | 7% | 2% | 12µM* | -26% | -17%
COC(=O)C1=C(C)N(c2cc(C)cc(C)c2)/C(=C/c2ccc(O)cc2)C1=O | 5 | -2% | ? | -14% | 50µM* | -3%
NS(=O)(=O)c1ccc(CCNc2nc3c(-c4cccc(F)c4)nnn3c3ccc(Cl)cc23)cc1 | / | / | / | / | -8% | -10%
CCCC/C=C1/CCC(CN(C)C)C1=O (stereo not drawn) | 0 | -5% | 1% | 12µM* | ? | /
Cc1cccc(CCNC(=O)c2ccc3c(c2)nc2n3CCCCC2)c1 | / | / | / | / | 9% | -12%
CC(=O)Nc1ccc(SC[C@H](Cc2ccccc2)N2CCN(CC(C)C)CCC2=O)cc1 | -2 | 2% | -3% | 34µM* | -9% | 23%
CCS(=O)(=O)N1CCc2cc(C(=O)Nc3ccc(OC)c(Cl)c3)ccc21 | / | / | / | / | 7% | -13%
CCC(C(=O)Nc1cc(C)ccc1OC)n1nnc(C(=O)OC)c1C(=O)OC (stereo not drawn) | / | / | / | / | -2% | -15%
c1ccc(-c2nn3c(Cn4nnc5ccccc54)nnc3s2)cc1 | / | -3% | -4% | 13µM* | -79% | -17%
Cc1ccccc1OCC(=O)Nc1ccc(NC(=O)c2ccco2)cc1 | -16 | 2% | 0% | 21µM* | -16% | 1%
CCC(=O)NC(=S)NNC(=O)c1ccccc1[N+](=O)[O-] | 3 | -1% | 0% | -8% | -1% | 25µM*
CC1Cc2cc(/C(O)=C3/C(=O)C(=O)N(CC4CCCO4)C3c3ccco3)ccc2O1 (stereo not drawn) | -19 | 1% | 1% | 30µM* | -12% | -8%
Cc1c(Cl)cccc1NC(=S)Nn1cnnc1 | 5 | 24% | 4% | 7.5µM* | 79µM* | -27%
O=C(CSc1ccccc1C(=O)O)c1ccc([N+](=O)[O-])cc1 | ? | -7% | -2% | 12µM* | ? | -11%
c1ccc(CN2CCN(C(c3ccccc3)c3ccccc3)CC2)cc1 | 2 | 9% | -2% | 6% | -3% | -11%
O=[N+]([O-])c1ccccc1N=Nc1ccc(O)cc1O | ? | 1% | 1% | -5% | -12% | /
CC(=O)/C(C#N)=C1\NC(=O)C(Cc2cc(Cl)ccc2Cl)S1 (stereo not drawn) | -53* | -15% | -6% | -13% | -12% | -17%
SMILES | PI5P4K alpha inh | Rango dissoc inh | Rango complex inh | PLK1 PBD inh | VDR inhibitor | KAT2A inh
CCCc1cc(=O)oc2c3c(ccc12)OCN(Cc1ccc(OC)cc1)C3 | / | / | / | / | 17% | ?
O=C(Cc1ccc2c(c1)OCCO2)c1c(O)cc(O)cc1O | / | -21% | -7% | -14% | -1% | -2%
COc1cccc(NC(=O)Cn2c(=O)n(-c3ccccc3)c(=O)c3ccc(C(=O)NCc4ccc5c(c4)OCO5)cc32)c1 | / | / | / | / | 4% | -6%
CC(C)=NNc1cnnc2ccc([N+](=O)[O-])cc12 | -69* | / | / | -11% | / | /
CCCNC(=O)c1noc2c1CCc1cc(OC)ccc1-2 | -1 | 30% | 2% | 27µM* | -28% | -13%
CC(C)OC(=O)c1cn(-c2ccccc2)nc1-c1ccco1 | ? | -16% | 1% | ? | 79µM* | -19%
CCOC(=O)C1CCN(Cc2cc(=O)oc3cc(C)c(Cl)cc23)CC1 | -7 | 2% | 4% | 27µM* | ? | -21%
CCCC(=O)Nc1sc(Cc2ccccc2)c(C)c1C(N)=O | -9 | 7% | -2% | 5.3µM* | ? | 1%
CCC(NC(=O)CCc1ccccc1)c1ccccc1 (stereo not drawn) | 1 | 6% | 0% | -4% | 89µM* | -14%
CCC(C)(C)C(=O)O[C@H]1C[C@@H](C)C=C2C=C[C@H](C)[C@H](CC[C@@H]3C[C@@H](O)CC(=O)O3)[C@H]21 | -18 | 9% | 4% | 30µM* | ? | -1%
CCN1CCc2c(sc(NC(=S)NC(=O)c3ccco3)c2C(N)=O)C1 | -10 | ? | ? | 24µM* | -11% | -13%
CCS(=O)(=O)n1nc(-c2ccco2)nc1SC | ? | -5% | -3% | 9.5µM* | ? | /
COc1ccc(-c2cc(C(=O)N/N=C/c3ccc4c(c3)OCO4)c3ccccc3n2)c(OC)c1 | -3 | -12% | -4% | 1% | -10% | -12%
O=C1NN(c2ccccc2)C(=O)/C1=C/c1cccs1 | / | / | / | / | / | -10%
CC(C)OC(=O)c1cc(-c2ccc(C=O)o2)ccc1Cl | -23 | -4% | -1% | -10% | -5% | -18%
O=c1cc(-c2nn[nH]n2)[nH]c(=O)[nH]1 | -70* | 19% | -1% | -3% | -9% | /
CC(C)C[C@@H](CSc1ccc(Br)cc1)N1CCN(CC(C)C)CCC1=O | -8 | 0% | 1% | -29% | -4% | -12%
